# The panel holds about 83,000 compounds, 20% with a hit somewhere; the sample as a whole holds those more often.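 Single-concentration screen, 48 h exposure, 96-well plates. Endpoint: percent growth. Below 10 = active.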 A number with no mark means an inactive call. The source made the active and inactive calls.
# Key:
# Test in all cases: NCI-60 one-dose screen, 48 h (100 = growth as untreated, 0 = no growth, -100 = all killed)
# [1] = test system: RPMI-8226 leukemia; details: 10 µM unless noted
# [2] = test system: OVCAR-8 ovarian; details: 10 µM unless noted
# [3] = test system: OVCAR-5 ovarian; details: 10 µM unless noted
# [4] = test system: OVCAR-4 ovarian; details: 10 µM unless noted
# [5] = test system: SK-OV-3 ovarian; details: 10 µM unless noted
# [6] = test system: IGROV1 ovarian; details: 10 µM unless noted
# [7] = test system: OVCAR-3 ovarian; details: 10 µM unless noted
# [8] = test system: HS 578T breast; details: 10 µM unless noted
# [9] = test system: NCI/ADR-RES ovarian; details: 10 µM unless noted
# [10] = test system: T-47D breast; details: 10 µM unless noted
# [11] = test system: BT-549 breast; details: 10 µM unless noted
# [12] = test system: MDA-MB-435 melanoma; details: 10 µM unless noted
# [13] = test system: SW-620 colon; details: 10 µM unless noted
# [14] = test system: MCF7 breast; details: 10 µM
# [15] = test system: HCC-2998 colon; details: 10 µM unless noted
# [16] = test system: KM12 colon; details: 10 µM unless noted
# [17] = test system: HCT-116 colon; details: 10 µM unless noted
SMILES,growth [1],growth [2],growth [3],growth [4],growth [5],growth [6],growth [7],growth [8],growth [9],growth [10],growth [11],growth [12],growth [13],growth [14],growth [15],growth [16],growth [17]
COc1ccc(-n2c(C(O)c3ccccc3)nn(CN3CCOCC3)c2=S)cc1 (centres undefined),88.9%,107%,101%,96.1%,101%,96.6%,124%,93.3%,107%,90.4%,108%,106%,87%,105%,106%,99.8%,
CN(C)c1ccc(N=Cc2ccc(N3CCOCC3)cc2)cc1,47.5%,62.7%,111%,19.1%,94.7%,117%,-4.05% (active),107%,83.1%,94.4%,95.1%,74.1%,44.2%,39%,54.2%,59.5%,
Cc1ccc(S(=O)(=O)c2c(COC(=O)c3cccc(C)c3)c(-c3ccccc3)nn2C)cc1,78.5%,88.5%,115%,-59% (active),104%,80.9%,-77.9% (active),99.9%,106%,-64.3% (active),57.1%,-33.7% (active),-37.2% (active),-49.2% (active),60%,16.3%,
O=C1OC(c2ccccc2)(c2ccccc2)c2ccsc21,89.1%,101%,95.7%,107%,102%,107%,100%,103%,115%,104%,104%,108%,97.4%,104%,127%,99.1%,103%
CSc1nc2c(c(=O)[nH]1)N=C1c3ccccc3C(=O)C1C(c1ccc(F)cc1)N2 (centres undefined),68.4%,78.9%,93.6%,41.2%,79.4%,58.3%,21.7%,66.8%,57.5%,72.9%,97.2%,-2.38% (active),54.5%,40.4%,64.9%,41.7%,
O=C1C(=O)c2c(ccc3ccccc23)-c2ccccc21,4.32% (active),2.95% (active),-22.4% (active),-95.3% (active),91.5%,-21.4% (active),-25.5% (active),-8.76% (active),-1.89% (active),-48.6% (active),-72.6% (active),-58.6% (active),-73% (active),-47.6% (active),,18.4%,-53.8% (active)
COc1ccc(/C=C/C(=O)c2ccc3cc(OC)c(OC)cc3c2)cc1OC,4.57% (active),11.4%,29.6%,25.5%,63.3%,53.8%,15.5%,77.2%,11.5%,47.5%,33.9%,7.45% (active),11.1%,25.9%,48.6%,21.5%,
COc1ccc(-c2nocc2-c2cccs2)cc1,124%,110%,88.9%,99%,105%,102%,108%,91.1%,110%,75.7%,105%,101%,99.4%,97.3%,118%,104%,
COc1cc(C(C)n2cc(-c3ccccc3)nn2)ccc1OC1CCCCC1 (centres undefined),35%,55.3%,92.6%,55.2%,73.4%,77.2%,67.6%,91.4%,49.3%,58.8%,69.3%,68.1%,75.5%,49.8%,81.4%,77.9%,
O=C(NC(=S)Nc1cccc(NC(=S)NC(=O)c2ccccc2)c1)c1ccccc1,80.9%,31.6%,116%,16.4%,44.1%,69.1%,65.1%,18.7%,60.1%,54.6%,58.4%,61.4%,74.6%,58.3%,,68%,67.2%
CCOc1c(Br)cc(C2C(C(=O)OC)=CN(C)C=C2C(=O)OC)cc1OC,7.41% (active),85.8%,83.9%,72.9%,87.5%,67.7%,83.3%,75.8%,71%,57.2%,78.1%,47.3%,58%,,-77.5% (active),61.9%,59%
CN1CCN(Cc2ccc(C(=O)Nc3cncc(C#Cc4cnc5cccnn45)c3)cc2C(F)(F)F)CC1,29%,78.7%,47.2%,41.8%,78.9%,31.5%,63.3%,54.8%,91.6%,81.2%,78.3%,57.7%,21.8%,20.4%,90%,12.7%,
COc1ccc(OC)c(NC(=O)/C(C#N)=C/c2ccco2)c1,93.7%,102%,115%,77%,88.2%,92.7%,110%,108%,103%,57.5%,84.5%,98.8%,106%,47.9%,,95.5%,95.1%
COc1ccc(C2c3ccc4ccccc4c3Oc3ncn(CCCn4ccnc4)c(=N)c32)cc1OC (centres undefined),36.1%,67.8%,67.5%,58.9%,76.1%,72.8%,61.3%,83.9%,67.8%,72.4%,69.9%,64.5%,64.4%,51.8%,73.3%,84.2%,28.8%
CC/C=C\C[C@H](O)C/C=C1/C(=O)C=C[C@@H]1C/C=C\CCCC(=O)OCCS(=O)(=O)c1ccccc1,14.6%,26.3%,121%,84.3%,104%,100%,20.7%,36.2%,75.2%,18.3%,2.95% (active),28.3%,33.2%,18.9%,53.4%,25.6%,-23% (active)
C1CCN(c2nc(N3CCCCC3)nc(N3CCOCC3)n2)CC1,100%,96.4%,122%,96%,99.6%,104%,118%,112%,103%,86.2%,109%,101%,103%,,90.7%,106%,105%
CN(O)c1nc(N(C)O)nc(N2CCOCC2)n1,36.8%,33.8%,68.9%,1.09% (active),8.47% (active),20.1%,5.41% (active),75.9%,21.6%,40.9%,60.5%,42.5%,52.4%,15.9%,40.5%,45.8%,12.2%
NC1C(N)C(N)C1N (centres undefined),93.3%,100%,95.7%,105%,92.5%,99.6%,111%,112%,99.6%,102%,107%,122%,106%,,99.9%,119%,103%
CCCCCCn1c(=N)n(CC(O)COc2cccc(C)c2)c2ccccc21 (centres undefined),-24.8% (active),-67.1% (active),-7.84% (active),-31.9% (active),37.3%,-58.1% (active),23.3%,-5.09% (active),-2.54% (active),52.6%,36.6%,-77.3% (active),-65.9% (active),-51.6% (active),-87.1% (active),-43.8% (active),-33.8% (active)
